High-throughput results: PubChem BioAssay, several laboratories
The list is not random: actives were taken first. Their share in the collection is about 4%.
697 NFkB inh: lowers PMA/ionomycin-induced NF-kB signal in 697 B cells | AID 435022 | actives 0.33% (n = 330,000) | inhibition, % at 4 µM | 697 B-cell NF-kB luciferase reporter, 16 h; in the data active = inhibition above about 35%
Gli-Sufu block: blocks Gli-Sufu signaling in a luciferase reporter | actives 0.74% (n = 340,000) | AID 588413 | inhibition, % at 5 µM | Sufu-KO-LIGHT fibroblasts, Gli luciferase reporter luminescence;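 active = inhibition above about 55%, limit read from the data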;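 note: 0% = DMSO-treated cells and 100% = wells with medium but no cells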
Jurkat NFkB inh: inhibitors of the PMA/ionomycin-induced NF-kB reporter in Jurkat cells | PMA/ionomycin-induced NF-kB luciferase reporter, luminescence | inhibition, % at 4 µM | actives 0.53% (n = 330,000); in the data active = inhibition above about 50%
Mdm2 MdmX PPI: human Mdm2/MdmX binding inhibition; inhibition, % at 8 µM; actives 3% (n = 330,000); SaOS-2 split-luciferase Mdm2/MdmX complementation, luminescence; AID 485346; O15151+Q00987;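 active = inhibition of at least 50% at 8 µM in the primary screen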
Beta cell apopt: blocks beta cell apoptosis; INS-1E cytokine-induced death, ATP luminescence, 48 h; percent of positive-control rescue, neutral wells zero; protection from apoptosis, % (test concentration not listed); actives 0.8% (n = 300,000); AID 435005;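 active = Every replicate reaches about 75%, or at least half do and their mean reaches it too, limit read from the data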;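 note: 0% = cytokine-treated negative control wells and 100% = positive control rescue; higher means more ATP so stronger rescue from cytokine killing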
697 NFkB conf: lowers PMA/ionomycin-induced NF-kB signal in 697 B cells; inhibition, % at 4 µM; shares compounds with 697 NFkB inh; 697 B-cell NF-kB luciferase, 16 h; actives 35% (n = 2,000); in the data active = inhibition mostly above about 28%, no sharp cut-off; inactive = mostly below about 22%
* marks the source's active call; other numbers are inactive results; . = not tested or not shown.

SMILES	697 NFkB inh	Gli-Sufu block	Jurkat NFkB inh	Mdm2 MdmX PPI	Beta cell apopt	697 NFkB conf
O=c1[nH]c(/C=C/c2ccccc2Cl)nc2ccccc12	-174	-90	-63	-61	.	.
CC(=O)c1ccc(N2CCN(c3ncc(C(F)(F)F)cc3Cl)CC2)cc1	-13	-1	21	13	31	.
COc1cccc(C2C(C#N)=C(N)OC(C(C)(C)C)=C2C#N)c1 (configuration not stated)	36*	-19	7	-10	-11	4
CC(NC(=O)COC(=O)CN1C(=O)C2CCCCC2C1=O)c1ccccc1 (configuration not stated)	6	1	8	22	-6	.
CCn1c(=O)cc(SCC(=O)N2CCC(C)CC2)c2ccccc21	59*	14	11	46	-7	45*
c1ccc(-c2cn(-c3ccccc3)c3ncnc(N4CCCCC4)c23)cc1	-1	21	-1	21	3	.
O=C(O)C1CC=CCC1C(=O)Nc1ccc(S(=O)(=O)N2CCCc3ccccc32)cc1 (configuration not stated)	-265	2	5	36	.	-136
CCOc1ccc(C)cc1-n1nc2ccccc2n1	8	4	-18	-3	-4	.
CC(C)c1ccc(NC(=O)CN2C(=O)c3ccccc3S2(=O)=O)cc1	-6	-19	-3	37	1	.
c1ccc(-c2noc(-c3ccc4ccccc4c3)n2)cc1	-354	17	-100	8	-2	-359
O=C1N[C@@H](Cc2cn(S(=O)(=O)c3ccccc3)c3ccccc23)C(=O)N[C@H]1Cc1ccccc1	38*	-39	13	-16	-3	16
O=C(Nc1ccnn1C1CCN(C(=O)c2cnsn2)CC1)c1cccc(F)c1	-29	1	-13	26	.	.
CCc1ccc(CNC(=O)C2CCCN(c3nnc(C)c4c(C)n(-c5ccccc5)nc34)C2)cc1 (configuration not stated)	-42	49	26	44	34	.
O=C(Nc1ccc(NC(=O)c2cccc([N+](=O)[O-])c2)cc1)c1cccc([N+](=O)[O-])c1	-17	30	-20	-2	2	.
CC1=C(C(=O)Nc2ccc(C(=O)NCCCN3CCCCC3)cc2)SCCO1	0	-1	-8	10	1	.
O=C(Nc1ncc([N+](=O)[O-])s1)c1cccc([N+](=O)[O-])c1	-450	-24	-72	28	55	-444
Cc1cc(C)n2nc(SCC(=O)Nc3ccc(F)cc3[N+](=O)[O-])nc2n1	-21	2	2	9	-9	.
Fc1ccccc1COc1ccc(-c2nnn(Cc3ccccc3F)n2)cc1	29	-5	15	-13	12	.
OCc1c(OCc2cccc(F)c2)ccc2ccccc12	-55	-23	-59	-67	-8	.
Cn1c(=O)cc(SCC(=O)N2CCN(C3CCCCC3)CC2)c2ccccc21	38*	18	-9	34	-10	23
CCN(C(=O)c1ccc(S(=O)(=O)N2CCCC2)cc1)C1CCS(=O)(=O)C1 (configuration not stated)	19	-1	4	-4	-1	.
COc1ccccc1NC(=O)C(C)OC(=O)/C=C/c1ccc2ccccc2n1 (configuration not stated)	11	-24	18	12	-6	.
Cc1ccc(CSCCNC(=O)c2ccc(NS(C)(=O)=O)cc2)cc1	36*	-3	-12	-6	.	-4
COc1ccc(-c2csc3nc(-c4cccnc4)nc(N4CCC(C(N)=O)CC4)c23)cc1OC	39*	21	15	42	-26	26*
CN(C)c1nnnn1Cc1ccc(Cl)cc1Cl	6	-3	-6	1	-14	.
SMILES	697 NFkB inh	Gli-Sufu block	Jurkat NFkB inh	Mdm2 MdmX PPI	Beta cell apopt	697 NFkB conf
Cc1cc(/C=C2\SC(=O)N(C)C2=O)c(C)n1-c1ccc(O)cc1	-272	13	-93	15	6	-102
COc1ccc2cc(CCNC(=O)c3ccc(Br)o3)c(=O)[nH]c2c1	-10	-12	-18	-37	1	.
N#Cc1sc(=O)[nH]c1Cl	42*	3	17	12	0	13
O=C(CCCN1C(=O)/C(=C/c2ccccc2Cl)SC1=S)NNC(=O)c1ccccc1	40*	6	13	10	-13	42*
O=C(O)c1ccc(-c2noc(-c3ccc(F)cc3)n2)cc1	-313	-94	-75	-110	1	-283
O=C(NCc1ccc2c(c1)OCO2)c1ccccc1Cl	-31	-6	-13	-19	-1	.
